The results in this text go back to PubChem BioAssay (NCI).

This is part of a sample that, as a whole, favours compounds with a hit. Of some 79,000 tested, about 15% had one in any assay. Unmarked numbers belong to inactive results. The source made the active and inactive calls. No stated cut-off is given here; in the data, active means growth inhibition above about 70%; inactive means the rest.

Test [1] is described as follows: NCI Yeast Anticancer Drug Screen. Data for the rad50 strain (AID 155).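 Further: 0% = growth of vehicle-only cultures of the same strain.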 Conditions: S. cerevisiae rad50 strain growth inhibition, active compounds read high. The method, boiled down: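 Compounds were tested on a yeast strain with an engineered DNA damage repair alteration; the reported value is growth inhibition normalised to vehicle treatment.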
Test [2] can be described thus: NCI Yeast Anticancer Drug Screen. Data for the mec2-1 strain (AID 157). The following applies: S. cerevisiae mec2-1 strain, active compounds read high. An outline of the steps: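 Each compound was tested on mec2-1 yeast, a strain altered in DNA damage repair or cell cycle control. Growth inhibition is reported relative to vehicle.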
Test [3] can be described thus: NCI Yeast Anticancer Drug Screen. Data for the sgs1 mgt1 strain (AID 161).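 Further: 0% = growth of cultures given vehicle only.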 The following applies: S. cerevisiae sgs1 mgt1 strain, active compounds read high. The method, boiled down:
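Genetically altered yeast, compound exposure, growth inhibition relative to vehicle.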

Test [4] can be described thus: NCI Yeast Anticancer Drug Screen. Data for the cln2 rad14 strain (AID 165).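 Further: 0% = growth equal to vehicle treated cultures.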 The following applies: S. cerevisiae cln2 rad14 strain, active compounds read high. An outline of the steps: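 Test compounds were added to cln2 rad14 yeast cultures; inhibition of growth was then determined by comparison with vehicle treatment.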
Test [5] in a line: NCI Yeast Anticancer Drug Screen. Data for the bub3 strain (AID 167). The following applies: S. cerevisiae bub3 mutant strain, active compounds read high. The method, boiled down: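 Growth of a checkpoint-deficient yeast mutant is measured after compound exposure. Values represent inhibition relative to vehicle.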
Test [6] can be described thus: NCI Yeast Anticancer Drug Screen. Data for the mlh1 rad18 strain (AID 175). The following applies: S. cerevisiae mlh1 rad18 strain growth inhibition, active compounds read high. An outline of the steps:
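Inhibition values reflect reduced growth of mutant yeast versus vehicle-treated controls following compound exposure; the mutations affect DNA damage repair.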

The mark [7] stands for this setting: at 5.0 µM (retest, dose inferred, filed as 0.5).
Setting [8] is: at 50.0 µM (retest, dose inferred, filed as 5.0).

Turning to `O=C(Nc1ccccc1)C(F)(F)C(F)(F)C(F)(F)F`, the growth inhibition in test [1] (setting [7]) was 6%; in test [1] (setting [8]) it was 2%; in test [1] (at 50.0 µM), 12.6%; in test [2] (setting [7]), -1%; in test [2] (setting [8]), -24%; in test [2] (at 50.0 µM), 12.7%. The growth inhibition in test [3] (setting [7]) was 17%; in test [3] (setting [8]) it was 14%; in test [3] (at 50.0 µM), -0.35%; in test [4] (setting [7]), 5%; in test [4] (setting [8]), 5%; in test [4] (at 50.0 µM), 26.1%. The growth inhibition is 15% in test [5] (setting [7]); 27% in test [5] (setting [8]); -1% in test [5] (at 50.0 µM); 5% in test [6] (setting [7]); 28% in test [6] (setting [8]); 11.6% in test [6] (at 50.0 µM).
`CCN1CC(=O)N(C)C1=S`: the growth inhibition in test [1] (setting [7]) is -9%; in test [1] (setting [8]) it was 5%; in test [1] (at 50.0 µM) it was 84.7% (active); in test [2] (setting [7]), -6%; in test [2] (setting [8]) it was -19%; in test [2] (at 50.0 µM), 71.2% (active). For the same compound, the growth inhibition is 8% in test [3] (setting [7]); -11% in test [3] (setting [8]); 89% (active) in test [3] (at 50.0 µM); 20% in test [4] (setting [7]); 39% in test [4] (setting [8]); 74.9% (active) in test [4] (at 50.0 µM). In addition, the growth inhibition is 12% in test [5] (setting [7]); 18% in test [5] (setting [8]); 83.8% (active) in test [5] (at 50.0 µM); -5% in test [6] (setting [7]); -41% in test [6] (setting [8]); 79.5% (active) in test [6] (at 50.0 µM).
Take `O=C1CCCCC1=C(I)I`: the growth inhibition was 18% in test [1] (setting [7]); 18% in test [1] (setting [8]); 56.2% in test [1] (at 50.0 µM); 18% in test [2] (setting [7]); 18% in test [2] (setting [8]); 66.5% in test [2] (at 50.0 µM). The growth inhibition in test [3] (setting [7]) was 13%; in test [3] (setting [8]), 13%; in test [3] (at 50.0 µM) it was 68.8%; in test [4] (setting [7]) it was -4%; in test [4] (setting [8]), -4%; in test [4] (at 50.0 µM) it was 39.8%. For the same compound, the growth inhibition in test [5] (setting [7]) was 2%; in test [5] (setting [8]), 2%; in test [5] (at 50.0 µM), 74.4% (active); in test [6] (setting [7]), 12%; in test [6] (setting [8]), 12%; in test [6] (at 50.0 µM), 72.2% (active).
On to `O=S(=O)(Nc1cccc(C2=NCCN2)c1)c1ccc2c(S(=O)(=O)Nc3cccc(C4=NCCN4)c3)cccc2c1`, for which the growth inhibition is -3% in test [1] (setting [7]); 9% in test [1] (setting [8]); 82.5% (active) in test [1] (at 50.0 µM); 6% in test [2] (setting [7]); 2% in test [2] (setting [8]); 9.45% in test [2] (at 50.0 µM). Further, the growth inhibition in test [3] (setting [7]) is -5%; in test [3] (setting [8]), 2%; in test [3] (at 50.0 µM) it was 88.3% (active); in test [4] (setting [7]) it was -1%; in test [4] (setting [8]), 6%; in test [4] (at 50.0 µM), 13.6%. Besides, the growth inhibition is -7% in test [5] (setting [7]); -12% in test [5] (setting [8]); 4.8% in test [5] (at 50.0 µM); -2% in test [6] (setting [7]); 3% in test [6] (setting [8]); 78.2% (active) in test [6] (at 50.0 µM).
For `C=CC(C)(CCC=C(C)C)OC(=O)Nc1ccccc1` (configuration not stated), the growth inhibition was 19% in test [1] (setting [7]); -13% in test [1] (setting [8]); -7.2% in test [1] (at 50.0 µM); 2% in test [2] (setting [7]); -25% in test [2] (setting [8]); -12.7% in test [2] (at 50.0 µM). The growth inhibition was -10% in test [3] (setting [7]); 13% in test [3] (setting [8]); 16.1% in test [3] (at 50.0 µM); -2% in test [4] (setting [7]); 6% in test [4] (setting [8]); -7.95% in test [4] (at 50.0 µM). Also, the growth inhibition is 0% in test [5] (setting [7]); -14% in test [5] (setting [8]); 8.05% in test [5] (at 50.0 µM); -2% in test [6] (setting [7]); 24% in test [6] (setting [8]); -4.25% in test [6] (at 50.0 µM).
In the case of `CN1C/C(=C\c2ccccc2)C(=O)/C(=C/c2ccccc2)C1`, the growth inhibition was 13% in test [1] (setting [7]); 99% (active) in test [1] (setting [8]); 54.5% in test [1] (at 50.0 µM); 16% in test [2] (setting [7]); 100% (active) in test [2] (setting [8]); 10.2% in test [2] (at 50.0 µM). Moreover, the growth inhibition in test [3] (setting [7]) was 19%; in test [3] (setting [8]), 99% (active); in test [3] (at 50.0 µM), 19%; in test [4] (setting [7]) it was 14%; in test [4] (setting [8]) it was 98% (active); in test [4] (at 50.0 µM) it was 52.5%. Also, the growth inhibition is 10% in test [5] (setting [7]); 99% (active) in test [5] (setting [8]); 14.6% in test [5] (at 50.0 µM); 11% in test [6] (setting [7]); 99% (active) in test [6] (setting [8]); 21.4% in test [6] (at 50.0 µM).
Regarding `CN(C)c1cc2c(cc1[N+](=O)[O-])-c1ccccc1C2O` (configuration not stated), the growth inhibition in test [1] (setting [7]) is 5%; in test [1] (setting [8]), 48%; in test [1] (at 50.0 µM), 91.4% (active); in test [2] (setting [7]) it was -1%; in test [2] (setting [8]), 28%; in test [2] (at 50.0 µM), 29.9%. Besides, the growth inhibition in test [3] (setting [7]) was 0%; in test [3] (setting [8]), 57%; in test [3] (at 50.0 µM) it was 56.6%; in test [4] (setting [7]), -4%; in test [4] (setting [8]), 34%; in test [4] (at 50.0 µM), 41.4%. Moreover, the growth inhibition in test [5] (setting [7]) was -6%; in test [5] (setting [8]) it was 60%; in test [5] (at 50.0 µM), 70.5% (active); in test [6] (setting [7]), 5%; in test [6] (setting [8]), 74% (active); in test [6] (at 50.0 µM), 86.6% (active).
With `O=c1oc2ccccc2c(O)c1/C=N/C(=S)NCc1ccccc1`, the growth inhibition is -28% in test [1] (setting [7]); -15% in test [1] (setting [8]); 83.8% (active) in test [1] (at 50.0 µM); -11% in test [2] (setting [7]); -18% in test [2] (setting [8]); 85.8% (active) in test [2] (at 50.0 µM). The growth inhibition in test [3] (setting [7]) was -19%; in test [3] (setting [8]), -19%; in test [3] (at 50.0 µM), 87.3% (active); in test [4] (setting [7]), -19%; in test [4] (setting [8]) it was 10%; in test [4] (at 50.0 µM), 76.2% (active). Besides, the growth inhibition in test [5] (setting [7]) is -19%; in test [5] (setting [8]), 2%; in test [5] (at 50.0 µM), 78.3% (active); in test [6] (setting [7]) it was -36%; in test [6] (setting [8]), -12%; in test [6] (at 50.0 µM), -42.5%.
As for `CN(C)c1ccc(C=Nc2ccc(OCCCCCCCCCCC(=O)O)cc2)cc1`, the growth inhibition was 100% (active) in test [1] (setting [7]); 100% (active) in test [1] (setting [8]); 82.5% (active) in test [1] (at 50.0 µM); 100% (active) in test [2] (setting [7]); 99% (active) in test [2] (setting [8]); 59.9% in test [2] (at 50.0 µM). In addition, the growth inhibition was 77% (active) in test [3] (setting [7]); 86% (active) in test [3] (setting [8]); 76.7% (active) in test [3] (at 50.0 µM); 77% (active) in test [4] (setting [7]); 92% (active) in test [4] (setting [8]); 75% (active) in test [4] (at 50.0 µM). For the same compound, the growth inhibition in test [5] (setting [7]) is 73% (active); in test [5] (setting [8]) it was 84% (active); in test [5] (at 50.0 µM), 84.5% (active); in test [6] (setting [7]), 100% (active); in test [6] (setting [8]), 100% (active); in test [6] (at 50.0 µM), 71.5% (active).
